Data as given in PubChem BioAssay (EPA / NIEHS).
The source made the active and inactive calls. Rule for the calls: active = hit-call score of the fitted dose curve at least 0.9, where 1 is the maximum; inactive = score below 0.9.

Key:
[1] = APR_HepG2_CellLoss_72hr: Apredica 72-hour HepG2 Assay for Cell Loss (AID 2282915); settings: high-content imaging
Outline: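 HepG2 cells were exposed for 72 hr to compounds at 0.39–200 uM (ten concentrations, duplicate) in 0.5% v/v final DMSO. Nuclei were stained with Hoechst 33342 after 3.7% formaldehyde fixation, imaged at 20x, and counted; fits bidirectional versus DMSO.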

[2] = APR_HepG2_P-H2AX_72hr: Apredica 72-hour HepG2 Assay for H2AX Phosphorylation (AID 2282916); settings: imaging, actives raise or lower the signal;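 note: phospho-histone H2A.x immunostain intensity per cell marking DNA damage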
Outline: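 Readout: phospho-H2A.x immunofluorescence (FITC secondary) plus Hoechst nuclear stain, high-content imaging at 20x, six fields/well. HepG2, 72 hr compound exposure, 0.39–200 uM, final DMSO 0.5% v/v. Gain or loss fitted relative to DMSO baseline.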

[3] = APR_HepG2_MitoMembPot_72hr: Apredica 72-hour HepG2 Assay for Mitochondrial Membrane Potential (AID 2282917); settings: imaging, actives raise or lower the signal
Outline: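 HepG2 cells exposed 72 h to compounds at 0.39–200 uM (0.5% v/v DMSO, duplicates); MitoTracker Red CMXRos 250 nM loaded 30 min before 3.7% formaldehyde fixation, imaged by HCS fluorescence. Bidirectional fit versus DMSO.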

[4] = APR_HepG2_MitoticArrest_72hr: Apredica 72-hour HepG2 Assay for Mitotic Arrest (AID 2282918); settings: high-content imaging, actives raise or lower the signal
Outline: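 Using high-content imaging of fixed HepG2 cells, phospho-histone H3 signal was measured following a 72 hr incubation with ten-point compound dilutions up to 200 uM. DMSO served as the negative control and baseline for bidirectional curve fitting.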

[5] = APR_HepG2_MicrotubuleCSK_72hr: Apredica 72-hour HepG2 Assay for Microtubule CSK Stabilty (AID 2282919); settings: HepG2 microtubule cytoskeleton, high-content imaging, actives raise or lower the signal
Outline: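 Ten-point dosing (0.39–200 uM, 0.5% DMSO) of HepG2 for 72 hr, with taxol as the cytoskeletal positive control. The cells were formaldehyde-fixed and then stained with alpha-tubulin/Cy5 and Hoechst. Imaging at 20x used a −2 um Z offset for tubulin.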

[6] = APR_HepG2_P-H2AX_24hr: Apredica 24-hour HepG2 Assay for H2AX Phosphorylation (AID 2282920); settings: high-content imaging, actives raise or lower the signal
Outline: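 Human HepG2 liver cells, treated 24 hr with test chemicals (0.39–200 uM, final DMSO 0.5% v/v), are fixed and co-stained for phospho-H2A.x and c-Jun with Hoechst. Imaged intensity is fitted in both directions against DMSO controls.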

[7] = APR_HepG2_StressKinase_72hr: Apredica 72-hour HepG2 Assay for Stress Kinase (AID 2282921); settings: HepG2 stress kinase (phospho-c-Jun) imaging, actives raise or lower the signal
Outline: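 Phospho-c-Jun immunofluorescence measured by high-content imaging at 20x, six fields per well; bidirectional curve fitting against DMSO as baseline. Dosing: 0.39–200 uM, 72 h, 0.5% DMSO final.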

[8] = APR_HepG2_p53Act_72hr: Apredica 72-hour HepG2 Assay for p53 Activation (AID 2282923); settings: high-content imaging, actives raise or lower the signal;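 note: average cellular p53 protein immunofluorescence intensity in HepG2 cells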
Outline: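 Readout: p53 immunofluorescence quantified by automated high-content imaging at 20x, six fields per well, nuclei located via Hoechst. Dosing ran 72 hr over ten concentrations from 0.39 to 200 uM; bidirectional curve fitting against DMSO baseline.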

[9] = APR_HepG2_MitoMass_72hr: Apredica 72-hour HepG2 Assay for Mitochondrial Mass (AID 2282924); settings: high-content imaging, actives raise or lower the signal;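 note: MitoTracker Red CMXRos stain intensity per cell imaged as mitochondrial mass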
Outline: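 Steps: treat HepG2 72 hr (0.39–200 uM, duplicate wells); load MitoTracker Red CMXRos, 250 nM, 30 min; fix with 3.7% formaldehyde, permeabilise with 0.5% Triton X-100; capture images, nuclei via Hoechst 33342; fit bidirectionally against DMSO.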

[10] = APR_HepG2_StressKinase_24hr: Apredica 24-hour HepG2 Assay for Stress Kinase (AID 2282922); settings: HepG2 stress kinase (phospho-c-Jun) imaging, actives raise or lower the signal
Outline: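 After 24 hr compound treatment (up to 200 uM, final DMSO 0.5% v/v), HepG2 cells are fixed and multiplex-labeled; phospho-c-Jun intensity is captured by high-content fluorescence imaging and analyzed relative to DMSO.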

Measured: AC50

Cc1cnc(C2=NC(C)(C(C)C)C(=O)N2)c(C(=O)O)c1 (stereo not drawn)
not listed: [10]
inactive: all other assays above

Nc1c(Cl)c(F)nc(OCC(=O)O)c1Cl
inactive: all assays above

CS(=O)(=O)c1cc(C(F)(F)F)ccc1C(=O)c1cnoc1C1CC1
inactive: all assays above

COC(=O)NS(=O)(=O)c1ccc(N)cc1
not listed: [10]
inactive: all other assays above

O=C(Nc1ccccc1-c1ccc(Cl)cc1)c1cccnc1Cl
inactive: all assays above

Cc1c(COC(=O)[C@@H]2[C@H](/C=C(\Cl)C(F)(F)F)C2(C)C)cccc1-c1ccccc1
inactive: all assays above

Cc1ccc(N=CN(C)C=Nc2ccc(C)cc2C)c(C)c1
active: [4] 82.4 µM | [5] 163 µM | [6] 154 µM
inactive: all other assays above

COP(=S)(OC)Oc1ccc([N+](=O)[O-])c(C)c1
active: [1] 87.9 µM
inactive: all other assays above

Clc1nc(Cl)nc(Nc2ccccc2Cl)n1
inactive: all assays above

CCN(CC)C(=O)C(C)Oc1cccc2ccccc12 (stereo not drawn)
active: [1] 77.6 µM
inactive: all other assays above

CC(C)NC(=O)N1CC(=O)N(c2cc(Cl)cc(Cl)c2)C1=O
inactive: all assays above

CCN(CC)c1nc(C)cc(OP(=S)(OC)OC)n1
inactive: all assays above

C=C(C)CN(CC)c1c([N+](=O)[O-])cc(C(F)(F)F)cc1[N+](=O)[O-]
active: [1] 105 µM | [5] 135 µM
inactive: all other assays above

C=CCOC(=O)C(C)(C)OC(=O)c1cc(-n2c(=O)cc(C(F)(F)F)n(C)c2=O)ccc1Cl
active: [1] 97.7 µM | [3] 65.2 µM | [4] 90.1 µM | [5] 100 µM
inactive: all other assays above

CNC(=O)N(C)c1nnc(C(C)(C)C)s1
inactive: all assays above

CCC(C)n1c(=O)[nH]c(C)c(Br)c1=O (stereo not drawn)
inactive: all assays above

CCCC(=NOCC)C1=C(O)CC(CC(C)SCC)CC1=O (stereo not drawn)
inactive: all assays above

COc1cc(OC)nc(NC(=O)NS(=O)(=O)c2ncccc2OCC(F)(F)F)n1
inactive: all assays above

CS(=O)(=O)c1ccc(C(=O)C2C(=O)CCCC2=O)c([N+](=O)[O-])c1
inactive: all assays above

CC1(C)C(C=C(Cl)Cl)C1C(=O)OC(C#N)c1cccc(Oc2ccccc2)c1 (stereo not drawn)
inactive: all assays above
